Out of some 320,000 compounds screened, about 3,300 (1%) were called active. For the sample, actives were picked, then their nearest neighbours and some compounds at random. Values without a mark were called inactive.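 Rule for the calls: active = every valid replicate shows activation above 250% relative to neutral control wells; inactive = the rest, any valid replicate at or below 250%.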

The nature of this assay: restored growth of temperature-sensitive Mot1-301 yeast – S. cerevisiae, ATP luminescence, 38.5C, SUMOylation pathway inhibitor project, primary screen (AID 2716). The settings on record: S. cerevisiae Mot1-301 growth rescue, at 18.8 µM, hits give high values.
Turning to `O=C(c1ccccc1[N+](=O)[O-])N1CCC2(CC1)OCCO2`, the growth rescue was -11.1%.

Turning to `C[C@@]1([C@@H](NP(=O)(c2ccccc2)c2ccccc2)c2ccccc2)C[C@H]1CCO`, the growth rescue is 28.7%.

Regarding `O=C(Nc1cccc2ccccc12)N1CCC2(CC1)OCCO2`, the growth rescue was 2.67%.

As for `c1ccc(CCN2CCC3(CC2)OCCO3)cc1`, the growth rescue was 313% (active).

`Cc1ccc(-n2c(-c3ccc([N+](=O)[O-])cc3)nc3ccccc3c2=O)cc1`: the growth rescue was 30.7%.

For the molecule `CCOP(=O)(OCC)C(O)c1ccc(OC)cc1OC` (stereo not given), the growth rescue is -5.29%.

Consider `COc1ccc(-n2c(O)c(C(C)=Nc3ccc4c(c3)CCC4)c(=O)[nH]c2=O)cc1`, for which the growth rescue was -1.78%.

As to `CCCC(C)n1[nH]c(=O)c2c1NC(=O)CSC2c1ccc(OC)c(OC)c1` (stereo not given), the growth rescue is -11.2%.

In the case of `COc1ccc(-n2c(-c3ccccc3)nc3ccccc3c2=O)cc1`, the growth rescue was 524% (active).

Consider `CC(=NCc1ccc2c(c1)OCO2)c1c(O)[nH]c(=O)[nH]c1=O`, for which the growth rescue was -26.7%.

For the molecule `COc1ccccc1-n1c(O)c(C=NC2CC2)c(=O)[nH]c1=O`, the growth rescue is -17.5%.

With `CC(Cc1ccccc1)NCCC(c1ccccc1)c1ccccc1` (stereo not given), the growth rescue was -27.1%.

For the molecule `COc1ccccc1OC(=O)c1ccc(C)c(S(=O)(=O)N2CCOCC2)c1`, the growth rescue is -7.94%.

For `COc1ccc(N=Cc2c(O)n(C)c(=O)[nH]c2=O)cc1`, the growth rescue is 842% (active).

For the molecule `O=c1c2ccccc2nc(-c2ccccc2)n1-c1ccccn1`, the growth rescue was -8.46%.

These data come from PubChem BioAssay AID2716 (Broad Institute, 2010).
